# Source: PubChem BioAssay
# Only some compounds are listed: those with a hit (about 3% of all), similar ones and a draw of the others.
# Arbovirus anti: arbovirus infection inhibition | arbovirus infection cell-based antiviral screen | inhibition, % at 10 µM | hit rate 0.37% among 200,000 | AID 1251; in the data active = inhibition above about 30%
# Mcl1 Noxa PPI: disrupts binding of human Mcl-1 to Noxa peptide | TR-FRET Mcl-1/Noxa peptide binding, 2 h | AID 1022 | hit rate 1.5% among 220,000 | Q07820 | inhibition, % at 21.7 µM;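 active = compounds that cut the protein-peptide binding signal by more than 50% relative to plate controls in a single-dose test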;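 note: His-tagged Mcl-1 with rhodamine Noxa BH3 peptide and terbium anti-His antibody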
# Target sequence (Q07820 whole entry, looked up): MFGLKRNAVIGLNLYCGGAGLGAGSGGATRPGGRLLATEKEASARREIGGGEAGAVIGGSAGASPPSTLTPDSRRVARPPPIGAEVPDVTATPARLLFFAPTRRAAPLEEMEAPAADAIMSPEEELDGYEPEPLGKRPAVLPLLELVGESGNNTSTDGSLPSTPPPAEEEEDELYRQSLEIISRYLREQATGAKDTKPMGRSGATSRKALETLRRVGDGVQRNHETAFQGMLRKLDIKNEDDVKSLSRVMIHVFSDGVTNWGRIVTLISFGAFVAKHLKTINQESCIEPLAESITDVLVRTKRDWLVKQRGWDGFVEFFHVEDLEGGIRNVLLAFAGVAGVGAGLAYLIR
# 14-3-3 Bad inh: disrupts binding of bovine 14-3-3 zeta to phospho-Bad peptide. inhibition, % at 21.7 µM. P63103. TR-FRET 14-3-3zeta/Dy647-pBad peptide displacement, 1 h. hit rate 0.71% among 220,000. AID 781;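 active = inhibition above about 70%, limit read from the data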
# Target sequence (P63103 whole entry, looked up): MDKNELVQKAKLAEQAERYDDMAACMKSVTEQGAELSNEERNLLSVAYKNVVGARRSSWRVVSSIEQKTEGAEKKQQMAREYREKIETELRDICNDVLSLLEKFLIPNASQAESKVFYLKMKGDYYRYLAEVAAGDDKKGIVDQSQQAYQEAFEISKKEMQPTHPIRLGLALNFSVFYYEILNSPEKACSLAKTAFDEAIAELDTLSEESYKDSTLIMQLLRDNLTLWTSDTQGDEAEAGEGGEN
# Bim-Mcl-1: inhibitors of Bim-Mcl-1 interaction, human. hit rate 0.1% among 190,000. AID 1009. Bead-based flow cytometry, Bim peptide-Mcl-1 binding. inhibition, % at 10 µM. Q07820; in the data active = inhibition above about 40%
# Mcl1 Bid PPI: disrupts binding of human Mcl-1 to Bid peptide; hit rate 0.97% among 220,000; TR-FRET Mcl-1/Bid-Dy647 peptide binding, 1536-well; Q07820; inhibition, % at 21.7 µM;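 active = compounds that cut the binding signal by more than half at the single screening dose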;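 note: His-tagged Mcl-1 with europium anti-His antibody binding Bid BH3 peptide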
# Numbers stand for hits; n = inactive; x = no result shown; + = active, no number; ! = not confirmed by another sample; [ ] = dose if it differs, or a comment.
SMILES,Arbovirus anti,Mcl1 Noxa PPI,14-3-3 Bad inh,Bim-Mcl-1,Mcl1 Bid PPI
CCOC(=O)C1CCCN(c2nc(C)nc3c2oc2ccccc23)C1 (centres undefined),n,n,83,n,n
CCCc1nc2c(=O)[nH]c3ccccc3c2o1,n,n,n,n,n
COc1cc2c(cc1OC)CN(Cc1cccs1)CC2,n,n,74,n,n
CC(=O)N1CCc2c(sc(NC(=O)c3ccc([N+](=O)[O-])o3)c2C#N)C1,n,53,n,n,n
CCCCCCc1cc2cc(-c3nnc(-c4ccccc4OC)o3)c(=O)oc2cc1O,n,n,n,n,n
CCOc1c(Cl)cc(C(=O)Nc2ccccc2C(=O)O)cc1Cl,42.6,n,n,n,n
O=C1N=c2ccccc2=C1c1sc(NS(=O)(=O)c2ccccc2)nc1O,n,n,n,n,n
O=C(NC1=C(Nc2ccc(Cl)cc2)C(=O)c2ccccc2C1=O)c1ccccc1,n,61,n,n,n
O=C1C(Cl)=C(N2CCC(C(=O)O)CC2)C(=O)c2ccccc21,x,52,n,x,n
N#Cc1c(NC(=O)/C=C/c2ccco2)sc2c1CCCC2,n,n,n,n,n
O=C(Nc1ccc(Br)cc1)c1cccn1-c1ncc(C(F)(F)F)cc1Cl,n,n,n,n,n
CCCCCc1nnc(NC(=O)Cc2cccs2)s1,n,67,n,n,n
CSc1ccccc1NC(=O)CN(C1CCCCC1)S(C)(=O)=O,n,n,n,n,n
Cc1ccn(CC(=O)N/N=C/c2cc([N+](=O)[O-])ccc2O)n1,n,n,n,n,n
S=C(Nc1ccc(Cl)cc1Cl)NC1CCN(Cc2ccccc2)CC1,n,n,n,n,n
COc1ccc(/C(N)=N/OC(=O)Cc2ccc(C)cc2)cc1OC,n,n,n,n,n
Cc1cc(C(=O)CSc2nnc(-c3ccc(OC(F)F)cc3)o2)c(C)n1Cc1cccs1,n,n,n,n,n
CC(C)CN(C(=O)COC(=O)c1ccc(-c2ccccc2)cc1)C1CCS(=O)(=O)C1 (centres undefined),n,n,n,n,n
Cc1ccc(C(=O)N[C@H](C(=O)OCc2cc(=O)n3c(n2)sc2ccccc23)C(C)C)cc1,n,57.5,n,n,n
CC(C)c1c(C#N)c(N)nc(SCC(=O)c2cc3ccccc3oc2=O)c1C#N,n,n,n,n,n
O=C(Nc1ccc(Cl)cc1)Nc1nnc(CSCc2ccc(Cl)cc2)s1,n,n,n,n,n
COc1ccc(C(=O)N2CCN(C3CCN(Cc4ccccc4)CC3)CC2)cc1OC,n,n,n,n,58
CCC(C)[C@H](NC(=O)N1CCC(C)CC1)C(=O)OC (some centres undefined),x,n,n,x,n
O=C(O)c1ccc2c(=O)n3cc(C(=O)c4ccccc4O)cc(Cl)c3nc2c1,x,60,n,x,n
Cc1cc(C(=O)OCC(=O)Nc2sc3c(c2C#N)CCC(C)C3)c2ccccc2n1 (centres undefined),n,93,n,n,n
SMILES,Arbovirus anti,Mcl1 Noxa PPI,14-3-3 Bad inh,Bim-Mcl-1,Mcl1 Bid PPI
COC(=O)c1ccc(Sc2ccccn2)c([N+](=O)[O-])c1,n,n,n,n,55
COc1ccc(N2C(=O)CC(S/C(N)=N/N=C/c3ccnc4ccccc34)C2=O)cc1 (centres undefined),n,n,75.4[fluorescence artefact?],n,81.0
Cn1cccc1CNCc1ccccc1Cl,n,n,n,n,n
CSc1cnn(Cc2ccccc2)c(=O)c1SCc1ccccc1,n,99,n,n,n
CCCCCCC(=O)Oc1ccc(N2C(=O)CCC2=O)cc1,n,55,n,n,n
CN(CCN(C)C(C)(C)C)C(=O)C(c1ccccc1)c1ccccc1,x,n,n,x,74.5
Cc1ccc2c(c1)cc1c(=O)[nH]ncn12,n,n,n,n,n
COC(=O)c1sccc1NC(=O)CSc1ccccc1NS(=O)(=O)c1ccc(F)cc1,n,n,n,n,n
Cc1ccc(/C=N/n2c(-c3cccnc3)n[nH]c2=S)s1,n,51,n,n,n
CON(C)c1nc(OCC#N)nc(N(C)C)n1,n,n,n,n,n
CCc1ccc(CNc2ccc(N3CCN(C(C)=O)CC3)cc2)cc1,n,n,n,n,n
CCCCn1c(SCC(=O)NC(=O)NCc2ccco2)nc2cc(S(N)(=O)=O)ccc21,n,63,n,n,n
CC(C)CC(=O)NC(=S)N(Cc1ccccc1)Cc1ccccc1,n,56.4,n,n,n
CCOc1ccccc1N/C(=C(/C(Cl)=C(Cl)Cl)[N+](=O)[O-])n1cncn1,n,n,74,n,61
O=c1[nH]c(CSc2nnc(Cc3ccccc3)o2)nc2ccccc12,n,n,n,n,n
c1csc(CN2CCOCC2)c1,n,n,83,n,n
O=C1c2cccc3cccc(c23)C(=O)N1c1nccs1,n,n,n,n,n
Cc1cccc(N(C)S(=O)(=O)c2ccc3[nH]cc(C(=O)N4CCOCC4)c(=O)c3c2)c1,n,n,n,n,51
COc1cnn(-c2ccc(Br)cc2)c(=O)c1SCc1ccccc1,n,76.0,n,n,n
O=S(=O)(c1ccc2c(c1)oc1ccccc12)N1CCOCC1,n,n,+[fluorescence artefact?],n,n
O=C1CCCC2=C1C(c1ccc(O)c(O)c1)Nc1ccc3ncccc3c12 (centres undefined),n,76.8,n,n,n
CC(=O)CC1=NC(C)(C)Cc2ccccc21,n,n,n,n,n
NC(=O)C1CCN(C2=C(NS(=O)(=O)c3ccccc3)C(=O)c3ccccc3C2=O)CC1,x,n,n,x,n
c1ccc(-c2nc(NCC3CCCO3)c3oc4ccccc4c3n2)cc1 (centres undefined),n,n,70,n,n
COc1ccc(-c2nnc(SCC(=O)c3cc(C)n(Cc4cccs4)c3C)o2)cc1,n,n,74.7,n,n
SMILES,Arbovirus anti,Mcl1 Noxa PPI,14-3-3 Bad inh,Bim-Mcl-1,Mcl1 Bid PPI
CCN1CCN(c2cc(SC(C)C)nc(-c3ccc(OC)cc3)n2)CC1,n,n,71.1[fluorescence artefact?],n,n
Cc1nn(Cc2ccccc2)c(C)c1C(=O)Nc1ccc(N2CCOCC2)cc1,n,n,n,n,n
Cc1nn(CCC(N)=S)c2nc(-c3cccs3)cc(C(F)(F)F)c12,n,n,n,n,n
CC12CCC(C(=O)Nc3cccc4ccccc34)(C1Br)C2(C)C (centres undefined),n,n,n,n,n
CC(C)c1nc2sc(C(=O)O)c(N)c2c2c1CCCC2,x,n,n,x,n
N#Cc1c(NC(=O)c2ccccc2)sc2c1CCCCC2,n,n,n,n,n
Cc1ccc(-n2nnnc2-c2cnoc2-c2cccc(F)c2)cc1,n,n,n,x,n
c1ccc(Oc2cccc(OCCn3cncn3)c2)cc1,n,n,n,n,59
CCC1(C(=O)OC)CCc2c(cc(OC)c3ccccc23)C1=O (centres undefined),x,88,n,x,n
O=C(Nc1sc2c(c1C(=O)O)CCC2)c1cccs1,55.2,n,n,n,n
CCN1CCN(C(=S)c2ccc(-c3ccccc3)cc2)CC1,n,n,n,n,n
CC(C)(O)C#Cc1ccc(CN2CCN(C3CCCCC3)C(CCO)C2)cc1 (centres undefined),n,81.2,n,n,n
CCCc1c(OCCCCc2nn[nH]n2)ccc(C(C)=O)c1O,34.8!,n,n,n,n
